Among the data in PubChem BioAssay AID2069 (Sanford-Burnham Center for Chemical Genomics, 2009) are inhibition values, retold here.

The campaign covered roughly 1,200 compounds. About 210 (18%) were called active. Only a sample is shown. Values without a mark were called inactive. Rule as the data show it: active = inhibition above about 30%; inactive = the rest.

The assay can be described thus: HTRF signal interference by compounds, confirmation, artefact control for SUMOylation inhibitor project, biochemical, uHTS (AID 2069). The settings on record: HTRF interference counterscreen, fluorescence, at 35 µM, hits give high values.
As to `CC(=O)NC1C(=O)N(CCN2CCOCC2)c2ccc(F)cc21` (stereo unspecified), the inhibition – broadly, the change of the read-out against control, counted positive when it falls – is 28.6%. Take `Cn1c(-c2ccc(C=O)s2)nc2ccccc21`: the inhibition is 49.1% (active). The same measure for `Nc1ccc(N2CCCCC2)c2nonc12`: -23.7%; for `Cc1ccccc1N=Cc1cc2c(cc1[N+](=O)[O-])OCO2`: -2.65%. In the case of `COCCN(CCOC)c1nc(N)c2c(N)nc3c(c2c1C#N)CC(=O)N3Cc1ccc(Cl)cc1`, the inhibition is 27.9%. On to `COc1ccc(-c2nc(SCC(=O)Nc3cc(C)on3)n[nH]2)cc1`, for which the inhibition was 22.4%. The figure for `CN(c1ccccc1)c1ccc(/C=C(\CCC(=O)O)c2nc3ccccc3s2)cc1[N+](=O)[O-]` is 7.85%. The same measure for `COc1ccccc1NC(=O)Cn1c(O)c(N=NC(=O)c2ccccc2O)c2ccccc21`: 2.2%; for `COc1ccc2nc(-c3ccco3)c(-c3ccco3)nc2c1`: 33.1% (active); for `CCCCCCC(C)OC(=O)c1ccccc1C(=O)O` (stereo unspecified): 3.05%. The figure for `CN(C)/C=N/c1nc2nccc(-c3cccnc3)n2n1` is 49.2% (active); for `Cc1cc(C)cc(Oc2coc3c(CN(C)C)c(O)ccc3c2=O)c1` it is 48.2% (active); for `COc1cc(/C=N/NC(=O)c2ccccc2O)ccc1OCC(=O)Nc1ccccc1` it is 15.4%. Regarding `COc1cc2c(ccc3cc(OC)c(OC)c(O)c32)cc1O`, the inhibition was 24.2%. The same measure for `CN(C)c1ccc(NC(=O)c2sc(SCC(=O)Nc3ccc(Br)cc3)nc2N)cc1`: 8.25%; for `CN(C)c1cc(Cl)c2nonc2c1N`: 4.85%; for `CCOc1cccc(CNc2ccc(O)cc2)c1OCc1ccc(Cl)cc1Cl`: 17.7%. The figure for `CCOc1cc(NC(=S)NCc2ccco2)c(OCC)cc1NC(=O)CC` is -7.1%; for `NNC(=O)c1oc2nc(-c3cccs3)cc(-c3ccco3)c2c1N` it is 12.8%.

Consider `O=C(/C=C/c1ccco1)Nc1cccc2cccnc12`, for which the inhibition is 2.9%.

Consider `CCCCCCCC(=O)Nc1ccc(C(=O)N/N=C/c2cccc([N+](=O)[O-])c2)cc1`, for which the inhibition is -8.25%.

For the compound `CCC(=O)OCCNc1cc(Sc2nccn2C)c2nonc2c1[N+](=O)[O-]`, the inhibition was 8.05%.

For the compound `O=C(O)c1ccc(C(=O)Nc2cccc3ccccc23)c(C(=O)O)c1`, the inhibition is 4.4%. The figure for `N#Cc1c(-c2ccc(Cl)cc2)cc(-c2cccs2)nc1SCC(=O)O` is -4.9%; for `C=CCOc1c(Br)cc(/C=C2\SC(=Nc3ccccc3)NC2=O)cc1OC` it is 9.1%. Take `Cc1ccccc1NC(=O)CN1C(=O)S/C(=C\c2ccc(-c3cc(C(=O)O)ccc3C)o2)C1=O`: the inhibition was 28.9%. The same measure for `COc1cccc(/C=C2/SC(=S)N(CC(=O)NNC(=O)c3ccccc3O)C2=O)c1`: -13%. As to `CN(C)c1cccc2c(S(=O)(=O)N3CCCC3)cccc12`, the inhibition was 36.4% (active). The figure for `Cc1[nH]n(-c2ccccc2)c(=O)c1/C=N/N(C)c1ccccc1` is -31.9%; for `C=CCN1C(=O)N(CC=C)c2cccc3cccc1c23` it is -6.45%. The same measure for `COc1ccccc1NC(=O)CSc1ccc2nnc(-c3ccccn3)n2n1`: -3.25%. The figure for `CN(C)c1cccc2c(S(=O)(=O)Nc3ccccn3)cccc12` is 20%; for `O=C(Nc1cccc2nsnc12)c1ccc(-c2cccc(Cl)c2)o1` it is 25.9%.

As for `COCCNC(=O)c1c(N)n(CCC2=CCCCC2)c2nc3ccccc3nc12`, the inhibition is 25.1%. The figure for `COc1ccc(Br)cc1C1CC(=O)N2CN(Cc3ccccc3)CSC2=C1C#N` (stereo unspecified) is -9.75%; for `C=CCn1c(N)c(C(=O)OC(C)(C)C)c2nc3ccccc3nc21` it is 32.7% (active). The same measure for `COc1ccc2c(c1)-c1nc(/N=C/c3cccc(OC)c3O)sc1CC2`: 1.05%. The figure for `CC1CCN(C2=C(NS(=O)(=O)c3ccc(Br)cc3)C(=O)c3ccccc3C2=O)CC1` is 7.4%. `CC(C)CNC1=CC(=O)CC(c2ccco2)C1` (stereo unspecified): the inhibition was -0.9%. The figure for `O=[N+]([O-])c1cc([N+](=O)[O-])c2nonc2c1Nc1ccc(O)cc1` is -10.7%. The same measure for `COc1ccc(OC)c(-n2c(-c3cc(-c4ccco4)[nH]n3)n[nH]c2=S)c1`: 7.95%; for `COc1ccc(Cc2n[nH]c(=S)n2NC(=O)Nc2ccc(C)cc2)cc1`: 20.8%. The figure for `Cc1cccn2c(=O)c3cc(C(=O)NC4CCCCCC4)sc3nc12` is 31.1% (active); for `CCOc1ccc(N2C(=O)c3ccc(C(=O)OCC(=O)N(CC)C4CCS(=O)(=O)C4)cc3C2=O)cc1` (stereo unspecified) it is -4.1%. For the compound `COc1ccc(NC(=S)Nc2ccc3nccnc3c2)cc1`, the inhibition is 8.85%. The figure for `CCc1ccc(NC(=S)Nc2cccc3cnccc23)cc1` is 3.45%; for `COc1cccc2c1C(=O)c1ccc3ccccc3c1C2=O` it is 5.5%. The figure for `Cc1nn(-c2ccccn2)c2c1C(=O)C(Br)CC2` (stereo unspecified) is -0.05%; for `CN(C)c1cc(Nc2cccc(O)c2)c([N+](=O)[O-])c2nonc12` it is -1.05%.

As to `COc1ccc(/C=N/Nc2cc(N3CCCC3)nc(N3CCCC3)n2)cc1`, the inhibition is 27.9%.

As for `CCN(CC)S(=O)(=O)c1ccc(C)c(NC(=O)CSc2ncc(C(F)(F)F)cc2Cl)c1`, the inhibition is -6.95%. Take `Cc1cc(/C=C2\C(=O)NN(c3ccccc3)C2=O)c(C)n1-c1ccccc1O`: the inhibition is -1.5%. The same measure for `C/C(=N\NC(=O)CNc1cccc2ccccc12)c1ccccc1`: 18%. `O=[N+]([O-])c1cccc(C=Nc2cccc3ccccc23)c1O`: the inhibition was 29.6%. Take `O=C(COC(=O)c1cc(NS(=O)(=O)c2cccs2)ccc1O)Nc1cc(Cl)ccc1Cl`: the inhibition was 13.8%. The same measure for `N#Cc1c(N)n(-c2cccc(C(=O)O)c2)c2nc3ccccc3nc12`: 33.5% (active); for `Cc1ccc(-n2c(SCC(=O)N/N=C/c3ccccc3C(=O)O)nnc2-c2ccc(Cl)cc2)cc1`: 5.25%; for `N#Cc1c(N2CCCCC2)nc(N)c2c(N)nc(SCC(=O)O)cc12`: 14.9%. For the compound `COc1ccc(CCN2Cc3c(cccc3[N+](=O)[O-])C2=O)cc1OC`, the inhibition was -1.3%. Turning to `CC(NC(=O)OC(C)(C)C)C(=O)Oc1ccc2ccc(=O)oc2c1` (stereo unspecified), the inhibition is 25.8%. The same measure for `Cc1cc2c(NC(=O)Nc3ccccc3)cccc2nn1`: -6.1%. The same measure for `CCOC(=O)c1c(C)oc2c1C(=O)c1ccccc1C2=O`: 1.65%; for `CCCCN1Cc2c(nc3cc(-c4ccco4)[nH]n3c2=O)C1=O`: 31.7% (active); for `O=C(NCc1ccccc1)Nc1cccn(Cc2ccccc2Cl)c1=O`: 1.3%. The figure for `Cn1c2ccccc2c2cnn(CC(=O)Nc3ccc(Cl)cc3)c(=O)c21` is 15.8%; for `Cc1oc2c(c1C(=O)O)C(=O)c1ccccc1C2=O` it is -5.95%. Turning to `N#Cc1c(-c2cccs2)nc(SCc2ccc(Cl)cc2)[nH]c1=O`, the inhibition was 21.6%. The figure for `Cc1cc(=O)n2[nH]c(N)c(N=Nc3ccccc3)c2n1` is -13.8%; for `O=C(Nc1ccccc1-c1nc2ccccc2s1)c1cccnc1Cl` it is 64% (active). The figure for `COc1cc([N+](=O)[O-])cc(/C=N/NC(=O)CC#N)c1O` is 21.6%. The figure for `O=c1[nH]cc(I)cc1I` is -3.65%; for `CCOc1ccc(N2CC(C(=O)NCc3ccc(F)cc3)CC2=O)cc1` (stereo unspecified) it is 34.9% (active); for `CCCCCCC#Cc1cncc(C(=O)NNC(=O)Nc2cc(Cl)cc(Cl)c2)c1` it is -17%.

As for `Cc1ccc(NC(=O)CSc2nnc(-c3ccco3)c(-c3ccco3)n2)cc1`, the inhibition is 0.35%. The figure for `S=c1[nH]nc(-c2cc(-c3ccco3)[nH]n2)n1-c1cccc2ccccc12` is -16.1%. The same measure for `N#Cc1cc2ccc(N3CCOCC3)cc2cc1C#N`: 9.35%. The figure for `NCCSc1c(-c2ccccc2)[nH]c2ccccc12` is 0.7%. With `COc1ccc(S(=O)(=O)N(C)c2ccc(C(=O)NCc3ccccn3)cc2)cc1`, the inhibition was -4.1%. The figure for `COCCCNC(=O)c1c(N)n(-c2ccccc2)c2nc3ccccc3nc12` is 33.6% (active); for `O=c1c2ccccc2nc(COc2ccccc2)n1/N=C/c1cc([N+](=O)[O-])ccc1O` it is -7.1%. The figure for `O=[N+]([O-])c1cc2c(cc1/C=N/n1c(-c3ccccn3)n[nH]c1=S)OCO2` is 0.15%; for `CC1=NN(c2ccc(Br)cc2)C(=O)/C1=C/c1cccs1` it is -19.8%; for `Cc1ccc(S(=O)(=O)n2ccc(OC(=O)c3cccs3)n2)cc1` it is 0.25%. With `COc1c(C)oc2cc(O)ccc2c1=O`, the inhibition was 41% (active).

Consider `COc1ccc(-c2cc(=O)[nH][nH]2)cc1`, for which the inhibition was 2.7%.

Take `COc1ccc(C(=O)CSc2nnc(-c3ccco3)c(-c3ccco3)n2)cc1`: the inhibition is -2.15%. The figure for `COc1ccc(-c2cc(C(F)(F)F)n3ncc(C(=O)NCc4ccco4)c3n2)cc1` is 44.1% (active); for `Cn1c(=O)c(Nc2ccc(O)cc2)c2c3c(cccc31)C(=O)c1ccccc1-2` it is -3.25%; for `O=c1c2cc(N3CCOCC3)ccc2[nH]c(=S)n1Cc1ccccn1` it is 56.3% (active). The figure for `O=C(Nc1ccc2nsnc2c1)N1CCCCC1` is 12.4%; for `O=C(O)c1ccc(/C=N/NC(=O)c2ccc(CN3c4cccc5cccc(c45)S3(=O)=O)cc2)cc1` it is 18.2%.
